A selection: hits, their analogues and other compounds. The true share with any hit is near 6%.
Tau fluor counter: Counterscreen qHTS for Inhibitors of Tau Fibril Formation, Fluorescence Polarization. tau K18 P301L Alexa594 fluorescence, heparin fibrillization. Potency, µM (doses to about 57.7 µM), for the others: top-dose activity change, negative = decrease. 280,000 tested, 0.93% active; note: potency is the fitted concentration of half-maximal effect; % is set by controls: 0 for no effect and ±100 for the full control effect; nearly all actives have a fitted effect of over 55% in size
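Human tau K18 P301L (15 uM unlabeled, 0.24 uM Alexa 594-labeled) in 100 mM sodium acetate pH 7 with 20 uM heparin, 6 hr at 37 C. ThT 30 uM added, 1 hr ambient; Alexa 594 FP and total fluorescence read at 555/632 nm.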
VDR inhibitor: Inhibitors of the vitamin D receptor (VDR): qHTS; AID 504847, 2011; VDR-SRC2-3 peptide fluorescence polarization, 2 h; Potency, µM, inactives show max response, negative = inhibition, most hits filed as inhibitors; 400,000 tested, 0.93% active; Vitamin D3 receptor (Homo sapiens), P11473; note: potency is the fitted concentration of half-maximal effect; % is set by controls: 0 for no effect and ±100 for the full control effect
Target sequence (P11473 whole entry, looked up): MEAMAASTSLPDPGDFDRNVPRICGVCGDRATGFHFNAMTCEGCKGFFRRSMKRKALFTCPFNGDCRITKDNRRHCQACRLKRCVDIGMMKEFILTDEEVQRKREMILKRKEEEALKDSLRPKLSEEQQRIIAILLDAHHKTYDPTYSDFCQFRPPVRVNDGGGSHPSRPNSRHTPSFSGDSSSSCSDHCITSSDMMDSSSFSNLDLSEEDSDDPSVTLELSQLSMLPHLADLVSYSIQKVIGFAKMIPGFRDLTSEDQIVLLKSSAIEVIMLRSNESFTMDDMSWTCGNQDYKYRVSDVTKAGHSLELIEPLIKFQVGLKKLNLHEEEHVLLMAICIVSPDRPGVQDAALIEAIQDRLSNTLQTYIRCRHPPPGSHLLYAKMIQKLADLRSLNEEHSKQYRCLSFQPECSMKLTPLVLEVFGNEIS
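VDR–SRC2-3 interaction, FP format. Cmpds 23 nl via pintool, brief spin, 2 h ambient incubation.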
Tau ThT inhib: qHTS for Inhibitors of Tau Fibril Formation, Thioflavin T Binding. Potency, µM (top dose mostly 57.4 µM), for the others: at the top dose activity, negative = inhibition, most hits filed as inhibitors. 270,000 tested, 2.1% active. recombinant tau K18 P301L, heparin-induced fibrillization, ThT fluorescence. AID 1460, 2008; note: potency is the fitted concentration of half-maximal effect; % is set by controls: 0 for no effect and ±100 for the full control effect; nearly all actives have a fitted effect of over 55% in size
Target sequence (P10636 561-689 P618L limits assumed): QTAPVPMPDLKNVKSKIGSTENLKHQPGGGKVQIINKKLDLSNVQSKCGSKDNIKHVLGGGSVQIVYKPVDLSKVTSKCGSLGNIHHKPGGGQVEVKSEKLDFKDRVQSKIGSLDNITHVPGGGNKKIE
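ThT emission at 510 nm, taken 1 hr after adding 30 uM dye, quantifies aggregates formed when 20 uM heparin acts on human tau K18 P301L for 6 hr at 37 C.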
Tau fibril FP: qHTS for Inhibitors of Tau Fibril Formation, Fluorescence Polarization; 280,000 tested, 0.39% active; K18 P301L tau heparin fibrillization, Alexa594 FP, 6 h; Potency, µM (highest dose often 57.7 µM), for the others: top-dose activity, negative = inhibition, actives largely listed as inhibitors; note: potency is the fitted concentration of half-maximal effect; % is set by controls: 0 for no effect and ±100 for the full control effect; nearly all actives have a fitted effect of over 55% in size
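Human K18 P301L fragment (15 uM unlabeled plus 0.24 uM Alexa 594-labeled) in 100 mM sodium acetate pH 7 with compound, aggregation induced by 20 uM heparin for 6 hr at 37 C. ThT (30 uM) added for 1 hr, then Alexa 594 FP read.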
PLK1 PBD block: qHTS for Inhibitors of PLK1-PDB (polo-like kinase 1 - polo-box domain): Primary Screen; Serine/threonine-protein kinase PLK1 (Homo sapiens), P53350; Plk1 PBD binding of FITC phosphopeptide, fluorescence polarization; Potency, µM, for inactives: max response, negative = inhibition, actives largely listed as inhibitors; 360,000 tested, 2.8% active; AID 720504, 2013; note: potency is the fitted concentration of half-maximal effect; series mostly up to about 57 µM; % is set by controls: 0 for no effect and ±100 for the full control effect; nearly all actives have a fitted effect of over 65% in size
Sfp inh: qHTS Assay for Inhibitors of Bacillus subtilis Sfp phosphopantetheinyl transferase (PPTase); 4'-phosphopantetheinyl transferase ffp (Bacillus subtilis), Q9F4F7; Biochemical Sfp PPTase activity, qHTS; Potency, µM, for inactives: largest response in the series, negative = inhibition, usual class: inhibitors; 310,000 tested, 3.5% active;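 note: the enzyme is Sfp with the accession as filed and its product quenches rhodamine fluorescence; potency is the fitted concentration of half-maximal effect; 0% = enzyme reaction without inhibitor and -100% = no enzyme wells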
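Compounds were incubated with enzyme (final 15 nM) for 15 min at room temperature before substrate addition started the reaction. Fluorescence at 525 nm excitation, 598 nm emission was recorded immediately and after 30 minutes.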
Tau fibril TEM: Transmission Electron Microscopy Assay for Inhibitors of Tau Fibrillization; recombinant tau K18 P301L fibrillization, TEM grading; active compounds read high; fibril grade (0 = clumped fibrils, 4 = only tiny pieces) (test concentration not listed); 45 tested, 70% active; AID 1719, 2009; shares compounds with Tau ThT inhib;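 active = compounds whose electron micrographs showed tau fibrils broken into shorter filaments or fragments, graded high on fibril breakup; inconclusive = micrographs gave an unclear fibril picture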
tau fibril sed: Sedimentation Assay for Inhibitors of Tau Fibrillization. inhibition, % at 100 µM. recombinant tau K18 P301L (four-repeat tau fragment), sedimentation SDS-PAGE densitometry. shares compounds with Tau ThT inhib. 110 tested, 50% active; in the data active = inhibition above about 40%; inconclusive = no clear call, values can overlap the other calls; inactive = below about 18%
* marks the source's active call; other numbers are inactive results; [ ] = dose if it differs, or a comment. Unless noted, calls come from the whole dose curve; as a rule, active = well fitted curve in the direction sought with a large enough effect; inconclusive = small, poorly fitted or top-dose-only effect, or another doubt; inactive = no such curve, though single readings can be large; an effect the other way counts as inactive or inconclusive.

Results for O=C(CCn1c(=O)c2cccn2c2cccnc21)N1CCN(c2ccccc2)CC1 ?
Tau fluor counter: -21.5%; VDR inhibitor: 5.3%; Tau ThT inhib: -13.2%; Tau fibril FP: -2.8%

What do the screens show for `Cc1ccc(C(=O)Nc2nc(=O)n(C(=O)CC(C)C)s2)cc1`?
Tau fluor counter: -12.1%; VDR inhibitor: inconclusive; Tau ThT inhib: inconclusive; Tau fibril FP: inconclusive; PLK1 PBD block: -19.4%; Sfp inh: 16.1%; tau fibril sed: 12.0

What do the screens show for `Cn1cc(Cl)c(C(=O)Nc2cccc(Cl)c2Cl)n1`?
Tau fluor counter: -4.2%; VDR inhibitor: 18.9%; Tau ThT inhib: -10.0%; Tau fibril FP: 2.9%; PLK1 PBD block: -6.8%; Sfp inh: 1.8%; tau fibril sed: 8.0

How did Cc1ccc(NS(=O)(=O)c2ccc3c(c2)[C@H]2C=CC[C@H]2[C@@H](c2ccc(F)cc2)N3)cc1C do in these assays?
Tau fluor counter: inconclusive; VDR inhibitor: -15.6%; Tau ThT inhib: inconclusive; Tau fibril FP: -0.5%

What do the screens show for `CC(OC(=O)c1ccccc1NCCO)C(=O)NC1CCCCC1C` (stereo not given)?
VDR inhibitor: 2.0%; PLK1 PBD block: -6.1%

What do the screens show for `CC(=O)Nc1nc(C)c(-c2csc(Nc3ccc(O)cc3)n2)s1`?
Tau fluor counter: 14.1µM*[quencher]; VDR inhibitor: 89.1µM*; Tau ThT inhib: 8.91µM*; Tau fibril FP: -12.2%; PLK1 PBD block: -29.5%; Sfp inh: 35.5µM*; Tau fibril TEM: 0; tau fibril sed: inconclusive

What do the screens show for `CCOC(=O)CSc1nc2ccccc2c(=O)n1Cc1ccco1`?
Tau fluor counter: -9.1%; VDR inhibitor: 7.5%; Tau ThT inhib: -12.5%; Tau fibril FP: -3.8%; PLK1 PBD block: -4.4%; Sfp inh: 2.8%

Results for COC(=O)C1=C[C@@H](C(=O)OC)C2C3=C(C(=O)[C@]2(C)NC(=O)c2ccccc2)[C@H](C)n2c(=O)n(C)c(=O)n2[C@@H]3C1 (stereo not given in full) ?
VDR inhibitor: -20.1%; Sfp inh: 11.1%

What do the screens show for `Cc1ccc(/C=C/C(=O)O)cc1S(=O)(=O)Nc1ccccc1C(=O)O`?
Tau fluor counter: 6.2%; VDR inhibitor: -0.8%; Tau ThT inhib: -3.9%; Tau fibril FP: 1.3%; PLK1 PBD block: -24.6%; Sfp inh: -3.9%

How did Cc1cc2nc(-c3cccc(NC(=O)CSc4ccc(Cl)cc4)c3)oc2cc1C do in these assays?
Tau fluor counter: -16.4%; VDR inhibitor: -11.2%; Tau ThT inhib: 5.6%; Tau fibril FP: inconclusive

What do the screens show for `O=C(CCN1CCOCC1)c1ccc(N2CCCCC2)cc1`?
VDR inhibitor: inconclusive; PLK1 PBD block: -16.7%

What do the screens show for `O=C(CSC1=Nc2ccccc2C2=NC(CCC(=O)NC3CCCCC3)C(=O)N12)Nc1cccc(Cl)c1` (stereo not given)?
Tau fluor counter: -25.4%; VDR inhibitor: -0.1%; Tau ThT inhib: -12.2%; Tau fibril FP: 1.7%

What do the screens show for `CN(c1ccccc1)S(=O)(=O)c1nnc(NC(=O)C2CCCCC2)s1`?
Tau fluor counter: inconclusive; VDR inhibitor: -6.3%; Tau ThT inhib: 2.51µM*; Tau fibril FP: inconclusive; PLK1 PBD block: -14.1%; Sfp inh: 25.3%; Tau fibril TEM: 3*; tau fibril sed: 80.0*

What do the screens show for `O=C(Nc1cccc(-c2nc3ccccc3o2)c1)c1cc([N+](=O)[O-])ccc1N1CCOCC1`?
Tau fluor counter: inconclusive; VDR inhibitor: -18.5%; Tau ThT inhib: -21.7%; Tau fibril FP: inconclusive; tau fibril sed: 17.0

How did Cc1ccccc1-c1ccc2ncnc(N(C)C)c2c1 do in these assays?
VDR inhibitor: -4.6%; Sfp inh: inconclusive

Results for CN(C)c1ccc(N2C(=O)CSC2=S)cc1 ?
Tau fluor counter: inconclusive; VDR inhibitor: 89.1µM*; Tau ThT inhib: 4.47µM*; Tau fibril FP: inconclusive; PLK1 PBD block: -14.3%; Sfp inh: -35.3%; tau fibril sed: 11.0

Results for Cc1[nH]c2ccccc2c1CCNS(=O)(=O)c1ccc(S(N)(=O)=O)cc1 ?
VDR inhibitor: -9.0%; PLK1 PBD block: -21.6%; Sfp inh: 11.7%

What do the screens show for `COC(=O)c1nn(-c2ccc(OC)cc2)c(=O)c2c(N)sc(C)c12`?
Tau fluor counter: -27.0%; VDR inhibitor: inconclusive; Tau ThT inhib: inconclusive; Tau fibril FP: 3.2%; PLK1 PBD block: 23.8µM*; Sfp inh: 35.5µM*; Tau fibril TEM: inconclusive; tau fibril sed: 44.0*

How did CCOC(=O)C1=CCN(S(=O)(=O)c2ccc(C)cc2)C1c1ccc(Cl)c(Cl)c1 (stereo not given) do in these assays?
PLK1 PBD block: -8.9%

Results for CCn1nccc1C(=O)Nc1cc(Cl)cc(Cl)c1 ?
Tau fluor counter: inconclusive; VDR inhibitor: -4.1%; Tau ThT inhib: inconclusive; Tau fibril FP: 28.2µM*; PLK1 PBD block: 2.8%; Sfp inh: -1.4%; tau fibril sed: inconclusive

How did CCn1c(CSc2nccn2C)nc2cc(C(=O)O)ccc21 do in these assays?
Tau fluor counter: -5.4%; VDR inhibitor: inconclusive; Tau ThT inhib: 3.98µM*; Tau fibril FP: inconclusive; PLK1 PBD block: -17.6%; Sfp inh: 56.2µM*; Tau fibril TEM: 3*; tau fibril sed: 56.0*

Results for O=C(Nc1ccc(OC(F)(F)F)cc1)Nc1cccc([N+](=O)[O-])c1 ?
Tau fluor counter: 1.78µM*[quencher]; VDR inhibitor: -9.7%; Tau ThT inhib: inconclusive; Tau fibril FP: 4.47µM*; PLK1 PBD block: -0.9%; Sfp inh: inconclusive; tau fibril sed: 13.0

Results for O=C(O)CN1C(=O)/C(=C/c2ccc(-c3cccc(Cl)c3)o2)SC1=S ?
tau fibril sed: 14.0

Bioassay records: PubChem, National Center for Advancing Translational Sciences (NCATS)
